The results in this text go back to PubChem BioAssay (Tox21).

Each structure is given as a SMILES string. A number with no mark means an inactive call. Inconclusive results are not listed. The source made the active and inactive calls. Unless noted, the call rests on the fitted dose curve; in most records, active means well fitted curve in the direction sought with a large enough effect in the repeat runs; inconclusive means weak or mixed curves; inactive means no such curve, though single readings can be large; an effect the other way counts as inactive or inconclusive.

A short description of assay [1]: A CellTox Green Cytotoxicity Assay to monitor cytotoxicity in HepG2 cells - 0 hour (AID 1224882). Further: nearly all actives have a fitted effect of over 35% in size. Summed up:
(§1)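 Cells and non-lytic dye reagent are dispensed together (600 HepG2 cells/well) and incubated 5 h before DMSO compound transfer. Kinetic fluorescence is then recorded in the same wells during 40 h at 37 C.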

Assay [2] in a line: A CellTox Green Cytotoxicity Assay to monitor cytotoxicity in HEK293 cells - 8 hour (AID 1224884). Further: nearly all actives have a fitted effect of over 35% in size. Summed up: (§2)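 Cells (HEK293, 600/well) and dye reagent are dispensed together. After 5 h at 37 C, 23 nL compound is pinned in. Plates stay at 37 C for 40 h with fluorescence read at 0h, 8h, 16h, 24h, 32h and 40h.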
Assay [3] in a line: qHTS RealTime-Glo MT Cell Viability Assay in HepG2 cells - 16 hour (AID 1224885). Further: nearly all actives have a fitted effect of over 50% in size. Further: potency means the concentration at half of the fitted maximal effect. A digest of the protocol:
(§3)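 Cells + NanoLuc/prosubstrate dispensed (600 cells/well) → 5 h at 37 C/5% CO2 → compounds in DMSO transferred → 40 h incubation at 37 C, luminescence read at 0, 8, 16, 24, 32, 40 h.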
On the technique in general: In qHTS, concentration-response curves come from the screen itself.

A short description of assay [4]: qHTS RealTime-Glo MT Cell Viability Assay in HEK293 cells - 8 hour (AID 1224887). Further: nearly all actives have a fitted effect of over 50% in size. Further: potency means the concentration at half of the fitted maximal effect. On activity change, negative = cytotoxicity: top concentration of the series differs between compounds. A digest of the protocol: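 Real-time viability in HEK293: signal arises when living cells convert a prosubstrate for NanoLuc in the medium, so luminescence tracks viable cell number. Compound (23 nL, DMSO) added 5 h post-seeding; kinetic reads at 0–40 h, 37 C.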
The nature of assay [5]: A CellTox Green Cytotoxicity Assay to monitor cytotoxicity in HEK293 cells - 16 hour (AID 1224888). Further: nearly all actives have a fitted effect of over 35% in size. A digest of the protocol: as §2
The nature of assay [6]: qHTS RealTime-Glo MT Cell Viability Assay in HepG2 cells - 0 hour (AID 1224889). Further: nearly all actives have a fitted effect of over 50% in size. A digest of the protocol: as §3
Assay [7] is described as follows: A CellTox Green Cytotoxicity Assay to monitor cytotoxicity in HepG2 cells - 8 hour (AID 1224890). Further: nearly all actives have a fitted effect of over 45% in size. Summed up:
as §1

A short description of assay [8]: qHTS assay to identify small molecule antagonists of the estrogen receptor alpha (ER-alpha) signaling pathway using the BG1 cell line in the presence of 0.1 nM 17-beta-estradiol - cell viability counter screen (AID 1259241). Further: nearly all actives have a fitted effect of over 40% in size. Further: potency means the concentration at half of the fitted maximal effect. A digest of the protocol:
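VM7Luc4E2 cells (endogenous full-length ER-alpha, 4xERE-luciferase), cultured 5 days in charcoal-stripped serum, exposed to compounds with 0.1 nM 17beta-estradiol (final) for 22 hr at 37C. Viability read in same wells as live-cell protease fluorescence after 30 min.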

Assay [9] has as its target Estrogen receptor (Homo sapiens) (UniProt P03372). Description: qHTS assay to identify small molecule antagonists of the estrogen receptor alpha (ER-alpha) signaling pathway using the BG1 cell line in the presence of 0.1 nM 17-beta-estradiol (AID 1259244). Further: nearly all actives have a fitted effect of over 50% in size. Further: potency means the concentration at half of the fitted maximal effect. A digest of the protocol: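 Antagonist mode: compounds in DMSO are pinned onto VM7Luc4E2 reporter cells, 0.1 nM final 17beta-estradiol is added, and after 22 h at 37C luciferase luminescence is measured with ONE-Glo.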

Assay [10] is described as follows: qHTS assay to identify small molecule HDAC inhibitors (AID 1259364).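 Further: wild-type HCT-116 cells with endogenous class I/II HDAC activity; top concentration of the series differs between compounds; nearly all actives have a fitted effect of over 45% in size.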 A digest of the protocol:
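Cells (HCT-116, wild type) are seeded at 1,500 per well, incubated overnight, treated with compound in DMSO for 2 hr, then developed with HDAC-Glo I/II reagent for 30 min at room temperature.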

Assay [11] is described as follows: qHTS assay to identify small molecule HDAC inhibitors - cell viability counter screen (AID 1259365). A digest of the protocol: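 Wild-type HCT-116 cells, 1,500/well, cultured overnight, then compound-treated 2 h at 37 C. Viability measured as ATP luminescence with CellTiter-Glo after 30 min at room temperature.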
Assay [12] can be described thus: qHTS assay to identify small molecule agonists of the sonic hedgehog signaling (Shh) pathway - cell viability counter screen (AID 1259366). Further: nearly all actives have a fitted effect of over 50% in size. Further: potency means the concentration at half of the fitted maximal effect. A digest of the protocol: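 NIH/3T3-derived Gli1-Luc reporter cells, 2,000 per well, received compound after 4 h and were treated about 23 h at 37C. Viability measured in the same wells by CellTiter-Fluor fluorescence after 1 h.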

The nature of assay [13]: qHTS assay to identify small molecule antagonists of the sonic hedgehog signaling (Shh) pathway - cell viability counter screen (AID 1259367). Further: nearly all actives have a fitted effect of over 55% in size. Further: potency means the concentration at half of the fitted maximal effect. A digest of the protocol: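 Fluorescence read-out (CellTiter-Fluor, 1 hr at 37C) taken after 23 hr compound treatment of 3T3 Gli1-Luc cells stimulated with conditioned medium. Cells were seeded at 2,000 per well and pre-incubated 4 hr.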

The nature of assay [14]: qHTS assay to identify small molecule agonists of the sonic hedgehog signaling (Shh) pathway (AID 1259368; calls by dose curve;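 further: NIH/3T3-derived 3T3Gli1-Luc cells carrying a stable Gli1-driven firefly luciferase reporter; series mostly up to about 92 µM; nearly all actives have a fitted effect of over 15% in size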). Summed up: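 Cells of a mouse NIH/3T3 clone stably expressing luciferase under the Gli1 transcriptional response element are exposed to test chemicals for 24 hr at 37 C. Pathway activation is detected as a rise in luminescence.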
A short description of assay [15]: qHTS assay to identify small molecule antagonists of the sonic hedgehog signaling (Shh) pathway (AID 1259369; calls by dose curve; further: nearly all actives have a fitted effect of over 45% in size; further: potency means the concentration at half of the fitted maximal effect). Summed up: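 Cells are plated and held 4hr at 37 C, compounds (DMSO) are pinned in, conditioned medium is added to stimulate the pathway, and after 24hr luciferase reagent is added for 30min before luminescence is read.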
Assay [16] is described as follows: qHTS RealTime-Glo MT Cell Viability Assay in HEK293 cells - 24 hour (AID 1224886). Further: nearly all actives have a fitted effect of over 50% in size. Further: potency means the concentration at half of the fitted maximal effect. On activity change, negative = cytotoxicity: top concentration of the series differs between compounds. Summed up: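 Tox21 10K qHTS, HEK293, 600 cells/well, RealTime-Glo reagent co-dispensed with cells; 5 h preincubation, compound by pintool, 37 C, luminescence at 0–40 h.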
Assay [17] in a line: qHTS assay to identify small molecule antagonists of the androgen receptor (AR) signaling pathway using the MDA cell line in the presence of 0.5 nM R1881 - cell viability counter screen (AID 1259242). Further: nearly all actives have a fitted effect of over 45% in size. A digest of the protocol: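 Steps: plate MDA-kb2 cells, rest 5 hr at 37C without CO2; pin in compounds in DMSO; add R1881 to 0.5 nM final; incubate 16 hr; add CellTiter-Fluor, 30 min; read fluorescence.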

For assay [18], the target named is Androgen receptor (Homo sapiens) (UniProt P10275). Description: qHTS assay to identify small molecule antagonists of the androgen receptor (AR) signaling pathway using the MDA cell line in the presence of 0.5 nM R1881 (AID 1259243). Further: nearly all actives have a fitted effect of over 50% in size. Further: potency means the concentration at half of the fitted maximal effect. Summed up:
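Stably transfected MDA-kb2 cells express luciferase from an MMTV promoter bearing both AR and GR response elements. Compounds plus 0.5 nM R1881 (final) were incubated 16 hr at 37C without CO2, then luminescence measured.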
On the % scale 0 is the no-effect control and ±100 the full control effect.

Androgen receptor (Homo sapiens), sequence (P10275 whole entry, looked up): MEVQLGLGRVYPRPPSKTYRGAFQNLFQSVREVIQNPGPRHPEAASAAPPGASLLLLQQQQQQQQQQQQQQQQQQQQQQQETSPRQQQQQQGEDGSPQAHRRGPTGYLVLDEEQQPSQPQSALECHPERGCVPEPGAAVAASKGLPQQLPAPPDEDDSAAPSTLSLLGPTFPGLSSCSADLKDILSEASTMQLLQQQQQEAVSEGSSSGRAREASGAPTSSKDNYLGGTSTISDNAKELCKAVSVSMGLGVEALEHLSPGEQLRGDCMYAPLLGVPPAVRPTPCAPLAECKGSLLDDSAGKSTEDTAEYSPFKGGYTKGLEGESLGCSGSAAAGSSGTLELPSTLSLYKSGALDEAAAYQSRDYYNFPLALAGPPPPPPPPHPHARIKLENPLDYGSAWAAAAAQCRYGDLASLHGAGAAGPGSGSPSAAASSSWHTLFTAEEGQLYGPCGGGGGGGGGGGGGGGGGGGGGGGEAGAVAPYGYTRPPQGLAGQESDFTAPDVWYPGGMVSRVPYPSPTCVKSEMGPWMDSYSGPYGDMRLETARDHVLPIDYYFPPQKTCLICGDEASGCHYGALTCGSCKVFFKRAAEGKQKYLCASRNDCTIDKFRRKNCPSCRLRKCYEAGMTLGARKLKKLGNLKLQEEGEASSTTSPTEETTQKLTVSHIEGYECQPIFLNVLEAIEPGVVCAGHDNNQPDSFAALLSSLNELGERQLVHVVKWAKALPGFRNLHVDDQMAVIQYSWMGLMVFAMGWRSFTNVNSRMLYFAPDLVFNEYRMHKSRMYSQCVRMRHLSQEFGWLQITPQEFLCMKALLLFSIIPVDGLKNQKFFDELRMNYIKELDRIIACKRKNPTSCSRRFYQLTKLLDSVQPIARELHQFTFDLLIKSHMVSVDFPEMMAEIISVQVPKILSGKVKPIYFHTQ
Estrogen receptor (Homo sapiens), sequence (P03372 whole entry, looked up): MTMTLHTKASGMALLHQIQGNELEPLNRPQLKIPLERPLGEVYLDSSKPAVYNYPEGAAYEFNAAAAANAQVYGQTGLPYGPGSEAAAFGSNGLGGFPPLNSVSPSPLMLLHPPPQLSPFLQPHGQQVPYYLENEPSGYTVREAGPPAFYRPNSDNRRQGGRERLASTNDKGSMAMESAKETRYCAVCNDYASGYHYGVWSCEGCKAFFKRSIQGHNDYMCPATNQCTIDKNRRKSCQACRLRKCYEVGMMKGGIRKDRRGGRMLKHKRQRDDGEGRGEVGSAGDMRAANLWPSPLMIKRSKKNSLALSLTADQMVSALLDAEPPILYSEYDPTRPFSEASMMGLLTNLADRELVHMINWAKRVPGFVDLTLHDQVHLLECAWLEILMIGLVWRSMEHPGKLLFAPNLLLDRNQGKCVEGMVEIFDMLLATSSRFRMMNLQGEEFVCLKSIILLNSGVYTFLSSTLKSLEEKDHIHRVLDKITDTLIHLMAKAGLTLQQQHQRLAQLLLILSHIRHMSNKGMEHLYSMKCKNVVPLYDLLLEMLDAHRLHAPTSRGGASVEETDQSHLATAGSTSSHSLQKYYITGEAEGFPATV

Turning to `CNC(=S)NN`, the Potency entry in [1], in [2], in [3], in assay [4], in assay [5] and in [6] was “inactive” throughout. Also, the Potency result in assay [7], in assay [8], in assay [10], in assay [11] and in [14] was “inactive” each time. The Potency in assay [9] is 48.6 µM (active); in [12] it was 30.6 µM (active); in assay [13], 17.2 µM (active); in assay [15], 3.44 µM (active).

Turning to `SCCCCCCCCS`, the Potency entry in [1], in assay [2], in assay [3], in assay [16], in assay [4] and in assay [5] was “inactive” in each case. Further, the Potency result in [6], in assay [8], in assay [11], in assay [13], in assay [14] and in assay [15] was “inactive” in each case.

Take `Cc1cncc(C)c1`: the Potency entry in [1], in assay [2], in assay [3], in assay [16], in assay [4] and in [6] was “inactive” each time. Moreover, the Potency result in assay [7], in assay [8], in assay [17], in [9], in [10] and in assay [11] was “inactive” in each case. In addition, the Potency entry in assay [12], in assay [13], in assay [14] and in assay [15] was “inactive” throughout.

Consider `c1cc(OCC2CO2)cc(OCC2CO2)c1` (configuration not stated), for which the Potency result in assay [1], in [2], in [3], in [4], in assay [5] and in [6] was “inactive” throughout. Also, the Potency entry in [7], in [17], in assay [11] and in [14] was “inactive” each time. Further, the Potency in [16] was 24.4 µM (active); in assay [18], 48.2 µM (active); in assay [9], 48.2 µM (active); in assay [12], 21.5 µM (active); in assay [13], 60.6 µM (active); in assay [15], 19.2 µM (active).

`Cc1cc(C)c(C=O)c(C)c1`: the Potency entry in assay [1], in [2], in [3], in [16], in assay [4] and in assay [5] was “inactive” throughout. In addition, the Potency result in [6], in assay [8], in [17], in assay [9], in assay [10] and in [11] was “inactive” throughout. Also, the Potency result in assay [12], in assay [14] and in assay [15] was “inactive” in each case.

Take `COc1cccc(CCc2ccccc2OCC(CN(C)C)OC(=O)CCC(=O)O)c1` (configuration not stated): the Potency result in [1], in assay [2], in [3], in assay [16], in assay [4] and in assay [5] was “inactive” each time. For the same compound, the Potency result in assay [6], in assay [7], in [8], in assay [17], in assay [9] and in assay [11] was “inactive” throughout. Also, the Potency result in assay [13] and in assay [14] was “inactive” in each case. The Potency in assay [15] was 16.8 µM (active).

Regarding `CCCCCCCCCCCCCOP(=O)(O)O`, the Potency entry in assay [1], in assay [2], in assay [3], in [16], in assay [4] and in [5] was “inactive” each time. Besides, the Potency result in assay [6], in assay [8], in assay [17], in assay [9], in assay [10] and in assay [12] was “inactive” in each case. Besides, the Potency result in [13], in assay [14] and in [15] was “inactive” in each case.

`NC(=O)C(=O)N/N=C/c1ccc([N+](=O)[O-])o1`: the Potency result in [1], in assay [2], in assay [3], in [16], in assay [4] and in assay [5] was “inactive” in each case. Also, the Potency result in [6], in assay [7], in assay [8], in assay [18], in [9] and in assay [11] was “inactive” each time. Also, the Potency result in assay [12] and in [14] was “inactive” each time.

Take `O=C=NCc1cccc(CN=C=O)c1`: the cytotoxicity in assay [1] was 0.25% [at 15.8 µM]. In addition, the cytotoxicity increase in [2] was -1.28% [at 15.8 µM]; in [7], -0.221% [at 15.8 µM]. Moreover, the activity change, negative = cytotoxic in assay [3] was 0.437% [at 15.8 µM]. The activity change, negative = cytotoxicity in assay [16] is 4.88% [at 15.8 µM]; in assay [4] it was 1.79% [at 15.8 µM]; in [6], 2.48% [at 15.8 µM]; in assay [11] it was 0.277% [at 19 µM]. Further, the activity change in assay [5] is -10.6% [at 15.8 µM, hits give high values]; in [14] it was -1.18% [at 18.9 µM, hits give high values]. Also, the viability change, negative = cytotoxic is -0.671% [at 19 µM] in assay [17] and 4.73% [at 19 µM] in assay [12]. The activity change, negative = inhibition in assay [9] is 2.93% [at 19 µM]; in assay [10], 3.12% [at 19 µM]; in [15], 11.1% [at 19 µM].

As for `CCC(C)c1cc([N+](=O)[O-])cc([N+](=O)[O-])c1OC(=O)OC(C)C` (configuration not stated), the Potency entry in assay [1], in [2], in assay [5], in assay [6], in [7] and in assay [10] was “inactive” throughout. In addition, the Potency entry in [11] and in assay [14] was “inactive” throughout. The Potency in [3] is 49 µM (active); in assay [4], 49 µM (active); in [8], 38.6 µM (active); in assay [18], 38.6 µM (active); in [13] it was 68.6 µM (active); in assay [15], 21.7 µM (active).
